This note sets out measurements from the OligoGym collection.
Further: reference of the scale not given here.

The target in the first assay is DPRX. As to the kind of experiment: pooled miR-30 sensor sort-seq; sequence = guide strand. The note with it: shRNA.
The sequence TAGTGTGTCTGCATTTCTCAGG came in with a sensor-assay potency score (higher = more potent) of -0.247.
Turning to TTTTTGATGAATATGCTTGCAT, the sensor-assay potency score (higher = more potent) turned out to be 0.217.
The same measure, in the same setting: for TTGGGGTACAGGATGAGCTGGA the value was 0.271.
TCTTAGTGAACATGGTTCGTTT yielded a sensor-assay potency score (higher = more potent) of -0.457.
Take TTTTGCTCTGTGATTCTTGAAC: the sensor-assay potency score (higher = more potent) is -0.966.
TTTCCTGTGTGAATGCATCTGG came in with a sensor-assay potency score (higher = more potent) of 0.364.
Turning to TGCTTCTTAGTGAACATGGTTC, the sensor-assay potency score (higher = more potent) is -0.891.
TTTTGATGAATATGCTTGCATT returned a sensor-assay potency score (higher = more potent) of -1.14.
The same measure, in the same setting: under TCGATGACCCGTGTACACCAGG stands -1.09; under TTCTTAGTGAACATGGTTCGTT, 0.0305.
Sequence TTGCTTCTTAGTGAACATGGTT had a sensor-assay potency score (higher = more potent) of -0.403.

A further assay addresses DQX1. The description is as above. The note with it: shRNA.
In the case of TTTAGTAGTAACACCAGGGAGC, the sensor-assay potency score (higher = more potent) was -0.54.
Same read-out and setting: under TTGCTCGCAATCGTCTTGCCTC stands -0.154; under TTTTAGTAGTAACACCAGGGAG, -0.895; under TAGGATTGTAAACACTTCGGAG, -0.968.
In the case of AACACTAGCACATCTCCTGGAA, the sensor-assay potency score (higher = more potent) is 0.212.
For the sequence TTCTGATAGTATGACACCCAGA, the sensor-assay potency score (higher = more potent) is -1.09.
In the case of TATAAAGGCTTCATACACCTGG, the sensor-assay potency score (higher = more potent) is 0.178.
In turn, TTGAATCTCAGAAACAATGGAA yielded a sensor-assay potency score (higher = more potent) of 0.304.
Still for that read-out and setting: for TAGTATGACACCCAGATCTGAC the value was -0.721.
Same read-out and setting: for TTCTGGAGCAGGCTGGTCCAGG the value was -1.18.
The sequence TTCAGCAGCTCATAGTAGCGGG registered a sensor-assay potency score (higher = more potent) of -0.681.
The same measure, in the same setting: under TGAGTGACCACAACCTTTCGGG stands 0.181.

The next assay deals with DSPP. The description is as above. The settings on record: shRNA.
Turning to TATGTTGACAACCTCTCCTTGT, the sensor-assay potency score (higher = more potent) was determined as 0.37.
Regarding TTTCTCTTGCTGTTGATCTGAG, the sensor-assay potency score (higher = more potent) is -0.329.
Sequence TTTCTGAATTAGCATCATCATT gave a sensor-assay potency score (higher = more potent) of -1.5.
The sequence TTTTTCGACATGTCTCTCCAGT had a sensor-assay potency score (higher = more potent) of -0.00978.
The same measure, in the same setting: under TTGCTGCTGTCTGACTTGCTGT stands -1.02.
TTGTCTGTACTGTTATTGCTTC came in with a sensor-assay potency score (higher = more potent) of -0.739.
Take TACTTGAGGTCCATCTTCTTGG: the sensor-assay potency score (higher = more potent) is -0.264.
For TTGTGTCTTGACATTGCCTTTG, the sensor-assay potency score (higher = more potent) was -0.762.
Turning to TTACTGTCACTATCACTGCTGT, the sensor-assay potency score (higher = more potent) is -0.164.
On the same count and under the same terms, under TTATTAGTGTCTGATGTGCTAT stands -0.602; under TATTCTTATCAGTATTTCCATT, -0.803.
Regarding TGTACTGACACATTTGATCTTG, the sensor-assay potency score (higher = more potent) is 0.307.
As for TATGTAGAAAAACTCTTCCCTC, the sensor-assay potency score (higher = more potent) is -0.0837.
TACTATCTGAATTTTGACCTAT had a sensor-assay potency score (higher = more potent) of 0.43.
For TTGCTATCACTGCTGTTGCTGC, the sensor-assay potency score (higher = more potent) is -0.741.
As to TTTGCTTTCTCTATGGTTGAGC, the sensor-assay potency score (higher = more potent) turned out to be 0.0105.
Sequence TTGGACAACAGCGACATCCTCA showed a sensor-assay potency score (higher = more potent) of 0.0891.
